Most compounds without a hit are left out; they make up all but 1% or so of the library.
NPSR antag: antagonists of human neuropeptide S receptor cAMP signaling | Q6W5P4 | CHO-NPSR cells, cAMP TR-FRET, antagonist mode | Potency, µM (doses to about 38.3 µM), for inactives: at the top dose activity change, negative = inhibition, actives largely listed as inhibitors | 220,000 compounds, 1% hits | AID 1461; active = well fitted curve in the direction sought with a large enough effect; inconclusive = small, poorly fitted or top-dose-only effect, or another doubt; inactive = no such curve, though single readings can be large; an effect the other way counts as inactive or inconclusive; note: potency is the fitted concentration of half-maximal effect; % is set by controls: 0 for no effect and ±100 for the full control effect; nearly all actives have a fitted effect of over 50% in size
TCR act: T cell receptor activation. primary human leukocytes, anti-CD3, IL-2 HTRF, 48 h. Potency, µM (titrated, usually from 9.22 µM), without a hit: at the top dose activation of IL-2 secretion, actives largely listed as activators. 330,000 tested, under 10 active. AID 504894; active = well fitted curve in the direction sought with a large enough effect; inconclusive = small, poorly fitted or top-dose-only effect, or another doubt; inactive = no such curve, though single readings can be large; an effect the other way counts as inactive or inconclusive; note: % of control where 0% means no effect
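48 hr co-incubation of compounds, a-CD3 beads and primary human leukocytes; IL-2 quantified homogeneously by HTRF with anti-IL-2 K and d2 conjugates.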
TSHR antagonist: blocks TSH signaling through the human TSH receptor. P16473. TSHR-expressing cells, TSH-stimulated cAMP HTRF, 2 h; active compounds read low. activity change, negative = inhibition, % at 11.5 µM. 330,000 compounds, 0.2% hits;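 active = activity change below a set negative limit, meaning inhibition stronger than a set level, cut at about -70% in these data; inconclusive = activity change between two set negative limits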; note: % is set by controls: 0 for no effect and ±100 for the full control effect
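Competitive HTRF cAMP read-out (cryptate anti-cAMP antibody, cAMP-d2; 30 min, room temperature) in freshly harvested TSHR cells. Compounds added before TSH at EC80 (4nM final), followed by 2 hours' incubation at 37 deg C.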
FBPA coupling cs: counter-screen for Giardia aldolase inhibitors: coupling enzyme system. activity change, negative = inhibition, % at 58.2 µM, hits read low. 290,000 compounds, 0.67% hits. coupling enzyme system counterscreen, AmpLite Red fluorescence; in the data active = activity change below about -30%; note: % is set by controls: 0 for no effect and ±100 for the full control effect
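Compounds tested against the coupling enzymes alone at 57.5 uM final; readout was AmpLite Red fluorescence (525/598 nm) after 20 min at RT.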
TR SRC2 fluor cs: alters Texas Red total fluorescence, flagging assay interference; 280,000 compounds, 0.29% hits; TRb/SRC2 Texas Red total fluorescence interference; Potency, µM (titrated, usually from 106 µM), for the others: top-dose fluorescence change, negative = quenching; active = well fitted curve in either direction with a large enough effect; inconclusive = small, poorly fitted or top-dose-only effect; note: potency is the fitted concentration of half-maximal effect; % is set by controls: 0 for no effect and ±100 for the full control effect
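Flags fluorescent or light-absorbing compounds by total fluorescence, S + 2P, at 555 nm excitation and 632 nm emission. Mixture: 20 nM Texas Red SRC2 peptide, 0.6 uM human TRb LBD, 1 uM T3, 5% DMSO; compound exposure 5 h at ambient temperature.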
TRb SRC2 PPI: inhibitors of human thyroid hormone receptor beta-SRC2 interaction. P10828. TRbeta-SRC2 peptide binding, fluorescence polarization; receptor liganded with 1 µM T3. Potency, µM (highest dose often 106 µM), for the others: at the highest dose activity change, negative = inhibition, hits mostly inhibitors. 280,000 compounds, 0.065% hits; active = well fitted curve in the direction sought with a large enough effect; inconclusive = small, poorly fitted or top-dose-only effect, or another doubt; inactive = no such curve, though single readings can be large; an effect the other way counts as inactive or inconclusive;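 note: potency is the fitted concentration of half-maximal effect; plate controls were bound peptide for no effect and peptide without receptor for full effect; nearly all actives have a fitted effect of over 50% in size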
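A fluorescence polarization screen tested compounds at multiple concentrations against complex formation between 0.6 uM TRb ligand-binding domain and 20 nM Texas Red SRC2 peptide, with 1 uM T3 present; readout after 5 hr.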
Casp1 catalase: caspase-1 inhibition with catalase present. 30 tested, under 10 active. caspase-1 Ac-WEHD-AFC fluorescence rate, catalase buffer. Potency, µM (doses to about 57.5 µM), inactives show at the top dose activity change, negative = inhibition, hits mostly inhibitors. shares compounds with FBPA coupling cs. AID 888
Casp1 confirm: confirmation of allosteric or competitive inhibitors of human caspase-1. shares compounds with FBPA coupling cs. purified caspase-1, fluorogenic substrate cleavage. Potency, µM (top dose mostly 57.5 µM), inactives show at the highest dose activity change, negative = inhibition, actives largely listed as inhibitors. 60 compounds, 20% hits. AID 896
CASP7 inh CRC: confirmation of allosteric or competitive inhibitors of human caspase-7. shares compounds with FBPA coupling cs. recombinant caspase-7, fluorogenic substrate cleavage. Potency, µM (doses to about 57.5 µM), without a hit: top-dose activity change, negative = inhibition, usual class: inhibitors. 60 tested, under 10 active; active = well fitted inhibition curve with a large enough effect in the main read-out, with a control signal flat, not every such curve was filed as active; inconclusive = small, poorly fitted or top-dose-only effect, or a change in a side signal; inactive = no such curve, though single readings can be large or run the other way
Casp7 cysteine: counter-screen for redox active caspase-7 inhibitors: cysteine buffer; shares compounds with FBPA coupling cs; caspase-7 enzyme with cysteine, fluorogenic substrate, redox counterscreen; Potency, µM (doses to about 57.5 µM), without a hit: at the highest dose activity change, negative = inhibition, usual class: inhibitors; 60 tested, under 10 active; AID 908
CASP7 redox cat: counter-screen for redox active caspase-7 inhibitors: catalase buffer; shares compounds with FBPA coupling cs; Caspase-7 Ac-DEVD-AFC fluorescence rate, catalase buffer; Potency, µM (highest dose often 57.5 µM), inactives show at the top dose activity, negative = inhibition, actives largely listed as inhibitors; 30 tested, under 10 active; AID 909
Casp1 cysteine: counter-screen for redox active caspase-1 inhibitors: cysteine buffer | shares compounds with FBPA coupling cs | 60 tested, under 10 active | recombinant caspase-1, fluorogenic substrate, cysteine buffer | Potency, µM (doses to about 57.5 µM), inactives show top-dose activity change, negative = inhibition, usual class: inhibitors
The depositor's hits bear a star; ? = inconclusive; . = no result given; [ ] = another dose, or the depositor's remark. Unless noted, calls come from the whole dose curve; as a rule, active = well fitted inhibition curve with a large enough effect in the main read-out, with a control signal flat; inconclusive = small, poorly fitted or top-dose-only effect, or a change in a side signal; inactive = no such curve, though single readings can be large or run the other way.

SMILES	NPSR antag	TCR act	TSHR antagonist	FBPA coupling cs	TR SRC2 fluor cs	TRb SRC2 PPI	Casp1 confirm	CASP7 inh CRC	Casp7 cysteine	Casp1 cysteine	others
COc1ccc(C(CCN(Cc2ccc(OC)c(OC)c2)C(C)=O)c2ccccc2)cc1 (configuration not stated)	-20%[46.1 µM]	-7%[46.1 µM]	-5	7	0%	9%	.	.	.	.
CCOC(=O)c1c(C)[nH]c2cc(Br)c(O)cc12	-12%[46.1 µM]	.	-15	-9	-9%	-11%	.	.	.	.
CC(C)Cn1c(=O)c2sccc2n2c(CCCC(=O)Nc3ccc(Cl)cc3)nnc12	.	.	.	.	-1%	-10%	.	.	.	.
CCc1ccc(CNc2ccc(O)cc2)cc1	-20%[46.1 µM]	3%	-8	-58*	0%	-13%	-5%	-3%	-4%	9%
CCc1ccc(-n2c(=O)c3c4c(sc3n(CC(=O)N3CCC(C)CC3)c2=O)CCC4)cc1	.	.	.	.	-9%	4%	.	.	.	.
COc1ccc(N=Cc2c(O)ccc3ccccc23)cc1	19%	9%	10	-23	-7%	7%	.	.	.	.
Cc1ccccc1CS(=O)(=O)c1nnc([C@H](CC(C)C)NC(=O)OC(C)(C)C)o1	10µM*	0%	-42	0	-1%	-13%	.	.	.	.
Cc1cc(O)c(-c2n[nH]c3c2C(c2cccc(O)c2)N(Cc2cccnc2)C3=O)cc1Cl (configuration not stated)	-15%[46.1 µM]	14%	2	3	-3%	-1%	-7%	-25%	-30%	15%
CCOc1ccc(NC(=O)Nc2cc(OCC(F)(F)F)cc(OCC(F)(F)F)c2)cc1	-27%	3%	-2	-2	-3%	4%	.	.	.	.
CCN(CC)c1ccc(C(=C2C=CC(=[N+](CC)Cc3cccc(S(=O)(=O)[O-])c3)C=C2)c2ccc(N(CC)Cc3cccc(S(=O)(=O)O)c3)cc2)cc1	.	.	.	-23	11µM*[fluorescent]	11µM*	.	.	.	.
O=C(O)CCCCCCCCCCC(=O)O	.	.	.	.	1%[201 µM]	7%[201 µM]	.	.	.	.
Cc1ccc(N2C(=O)[C@@H]3[C@H](C2=O)C2c4ccccc4C=CN2[C@@H]3C(=O)c2ccco2)c(C)c1 (some centres not stated)	-13%[46.1 µM]	24%	-3	-42*	3%	?	25µM*	?	-6%	-17%	Casp1 catalase=32µM*;CASP7 redox cat=-29%
COc1cc2c(Cc3c4c5c(cc(OC)c(OC)c5c5c(OC)c(OC)ccc35)CCN4C)c3c4c(cc(OC)c(OC)c4c2cc1OC)CCN3C	.	.	.	-33*	-2%	-6%	?	-43%	-8%	?
COc1ccc2c(c1)Cc1sc(NC(=O)c3cccs3)nc1-2	?	-6%	0	-35*	-6%	?	-48%	-12%	-13%	-54%	Casp1 catalase=?;CASP7 redox cat=-12%
O=C(c1ccc(Cl)c(Cl)c1)N(Cc1ccco1)c1ccc(O)cc1	-13%[46.1 µM]	8%	9	6	0%	-6%	-3%	?	?	8%	Casp1 catalase=-10%;CASP7 redox cat=32µM*
Cc1ccsc1C=Nc1ccc(O)cc1	-15%[46.1 µM]	-2%	-22	-50*	-9%	32µM*	-11%	-3%	-1%	3%	Casp1 catalase=-1%;CASP7 redox cat=-6%
C#CCn1cc(/C=N/Nc2nc3ccccc3[nH]2)c2ccccc21	13µM*	11%[46.1 µM]	17	-2	12%	-6%	.	.	.	.
CCN(c1ncnc2c1cnn2-c1cc(Cl)ccc1C)C1CCCCC1	.	.	.	.	-1%	-2%	.	.	.	.
CCOc1ccc(C2Nc3ccc4ccccc4c3-c3c2c(=O)oc2ccccc32)cc1 (configuration not stated)	10µM*	3%	3	1	-2%	-3%	.	.	.	.
COc1cccc(CNC(=O)C2CCCN(S(=O)(=O)c3ccc4c(ccn4C)c3)C2)c1OC (configuration not stated)	.	.	.	.	-1%	-7%	.	.	.	.
Cc1cccc(CCNc2ncnc3onc(-c4ccc(Cl)cc4)c23)c1	.	.	.	.	0%	1%	.	.	.	.
CC1=C(C(=O)Nc2ccccc2)C(c2ccc(C)o2)n2c(s/c(=C\c3ccco3)c2=O)=N1 (configuration not stated)	13µM*	2%	-10	-2	4%	-1%	.	.	.	.
CC(=O)Nc1cc2c(s1)c1cnn(Cc3ccccc3F)c(=O)c1n2C	.	.	-16	.	.	.	.	.	.	.
CCOC(=O)CC(O)(CC(=O)OCC)C(=O)OCC	.	.	.	.	0%[201 µM]	-3%[201 µM]	.	.	.	.
O=C(NCC(c1cccnc1)N1CCc2ccccc21)C(=O)Nc1ccccc1F (configuration not stated)	.	.	.	.	0.32µM*[quencher]	-16%	.	.	.	.
SMILES	NPSR antag	TCR act	TSHR antagonist	FBPA coupling cs	TR SRC2 fluor cs	TRb SRC2 PPI	Casp1 confirm	CASP7 inh CRC	Casp7 cysteine	Casp1 cysteine	others
CCCS(=O)(=O)c1nnnn1-c1cccc(OC)c1	10µM*	.	-12	2	-3%	-6%	.	.	.	.
Cc1nc(-c2ccc(S(=O)(=O)N(C)Cc3ccccc3)cc2)co1	.	.	.	.	4%	-1%	.	.	.	.
CCOC(=O)Cn1c(=O)c2c(nc(N3CCOCC3)n2Cc2ccccc2)n(C)c1=O	.	.	.	.	-2%	-4%	.	.	.	.
S=C(Nc1ccc(Cl)c(Cl)c1)NC1CCCCC1	?	-9%	-42	-3	1%	6%	.	.	.	.
O=C(COC(=O)c1cc(-c2ccco2)nc2ccccc12)NCc1ccc2c(c1)OCO2	-4%[46.1 µM]	-2%	-7	2	-5%	1%	?	?	-12%	?	Casp1 catalase=?;CASP7 redox cat=-21%
COc1ccc2c(c1)C(=O)N(c1ccccc1OC)C(=O)C2	-9%[46.1 µM]	1%	6	-11	1%	-15%	?	-12%	-7%	?	Casp1 catalase=?;CASP7 redox cat=-12%
O=C(c1ccc2nc(-c3ccco3)c(-c3ccco3)nc2c1)N1CCN(c2ccccc2)CC1	?	1%	-17	-40*	-9%	2%	.	.	.	.
CN(C)c1ccc(NC(=O)Cn2cc(S(=O)(=O)Cc3ccccc3Cl)c3ccccc32)cc1	.	.	.	.	-19%	4%	.	.	.	.
COc1cccc(CNC(=O)CN2C(=O)CSc3ccc(S(=O)(=O)N4CCOCC4)cc32)c1	.	-7%	-140*	1	.	.	.	.	.	.
Cc1cc2cc(CNC(=O)c3ccc(S(=O)(=O)N4CCCC4)cc3)ccc2n1C	9%[46.1 µM]	12%	-2	-5	45µM*[fluorescent]	35µM*	.	.	.	.

Screening data deposited in PubChem by National Center for Advancing Translational Sciences (NCATS).
